Compounds without any hit were thinned out: in the full panel of roughly 79,000, 15% have a hit. No stated cut-off is given here; in the data, active means growth inhibition above about 70%; inactive means the rest. Where a SMILES comes first, the peptide text is derived from it. The star is where a group is joined. Boc = CC(C)(C)OC(=O)*; Bn = c1ccc(C*)cc1
Key:
[1] = NCI Yeast Anticancer Drug Screen. Data for the rad50 strain (AID 155);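 further: 0% = growth of vehicle-only cultures of the same strain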; conditions: S. cerevisiae rad50 strain growth inhibition; at 50.0 µM; hits give high values
Summary of the method: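 Compounds were tested on a yeast strain with an engineered DNA damage repair alteration; the reported value is growth inhibition normalised to vehicle treatment.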

[2] = NCI Yeast Anticancer Drug Screen. Data for the mec2-1 strain (AID 157); conditions: S. cerevisiae mec2-1 strain, at 50.0 µM, hits give high values
Summary of the method: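 Readout is yeast growth inhibition, normalised to vehicle-treated controls, in the mec2-1 strain exposed to compound.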

[3] = NCI Yeast Anticancer Drug Screen. Data for the sgs1 mgt1 strain (AID 161);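 further: 0% = growth of cultures given vehicle only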; conditions: S. cerevisiae sgs1 mgt1 strain, at 50.0 µM, hits give high values
Summary of the method: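 This yeast growth screen uses a strain with defined DNA-repair lesions; compound-treated growth is compared with vehicle-treated growth.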

[4] = NCI Yeast Anticancer Drug Screen. Data for the cln2 rad14 strain (AID 165);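 further: 0% = growth equal to vehicle treated cultures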; conditions: S. cerevisiae cln2 rad14 strain, at 50.0 µM, hits give high values
Summary of the method: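 Relative to vehicle controls, growth inhibition of compound-treated cln2 rad14 yeast was recorded.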

[5] = NCI Yeast Anticancer Drug Screen. Data for the bub3 strain (AID 167); conditions: S. cerevisiae bub3 mutant strain, at 50.0 µM, hits give high values
Summary of the method: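 Growth of a checkpoint-deficient yeast mutant is measured after compound exposure. Values represent inhibition relative to vehicle.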

[6] = NCI Yeast Anticancer Drug Screen. Data for the mlh1 rad18 strain (AID 175); conditions: S. cerevisiae mlh1 rad18 strain growth inhibition; at 50.0 µM; hits give high values
Summary of the method: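 Test agents were incubated with a yeast strain of defined genotype (DNA damage repair defect). Inhibition of growth was derived by comparison with vehicle-exposed cultures.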

Measured: growth inhibition

O=C(/C=C/c1ccccc1)NC(=S)Nc1ccccc1F
inactive: [1] 12.1% | [2] -3.1% | [3] -23.9% | [4] -12.4% | [5] 29.7% | [6] 20.6%

C[n+]1cccc2c(=O)c3ccccc3oc21
inactive: [1] 0.8% | [2] -14.5% | [3] -6.25% | [4] -17.9% | [5] 4.65% | [6] -20.2%

COc1c2occc2c(CC(O)C(C)(C)O)c2ccc(=O)oc12 (stereo unspecified)
inactive: [1] 13.4% | [2] -20.7% | [3] 14.8% | [4] -6.75% | [5] -3.75% | [6] -13.2%

O=C(O)CC(=O)c1ccccc1
inactive: [1] -27.8% | [2] 4.85% | [3] -10.4% | [4] 14.2% | [5] 4.35% | [6] -15.8%

CC(=O)CC(C)(C)NC(=S)NCCO
inactive: [1] 1.2% | [2] -26.5% | [3] 2% | [4] -29.4% | [5] -8.85% | [6] -13.4%

O=C(Nc1cccc(O)c1)C(O)C(O)C(O)C(O)CO (stereo unspecified)
inactive: [1] -10.8% | [2] 14.4% | [3] 18.2% | [4] 10.6% | [5] 9.05% | [6] 10.9%

O=COCc1ccc2c(c1)OCO2
inactive: [1] 35.3% | [2] 36.9% | [3] 22.9% | [4] 15.2% | [5] 10.1% | [6] 27.8%

O=C(O)c1ccccc1/C=N/NC1=NCCCCN1
inactive: [1] -46.8% | [2] -23.4% | [3] -29.4% | [4] -9.65% | [5] -7.55% | [6] -33.1%

CN1CC2=C(NC(=S)NC2c2ccccc2Cl)/C(=C/c2ccccc2Cl)C1 (stereo unspecified)
inactive: [1] 14.7% | [2] 13.2% | [3] 37.6% | [4] 10.6% | [5] 61.8% | [6] -5.15%

N#Cc1c(-c2ccccc2)[nH]c2ccc(Cl)cc2c1=O
inactive: [1] 6.6% | [2] -30.5% | [3] -21.7% | [4] -7.8% | [5] -9.75% | [6] -28.1%

Cc1ccc(C(C)C)cc1NC=O
inactive: [1] -6.55% | [2] -13.3% | [3] -20.1% | [4] 0.05% | [5] -2.6% | [6] 5.4%

O=C1NC2(CCN(CCc3ccccc3)CC2)Oc2ccccc21
inactive: [1] 28.9% | [2] -10.2% | [3] 15.7% | [4] 17.6% | [5] 11.5% | [6] 11.1%

Cc1cn(-c2c(C)c(C)c(-n3c(C)ccc3C)c(C)c2C)cc1C
inactive: [1] -3.1% | [2] -5.55% | [3] -6.2% | [4] -15.8% | [5] 4.85% | [6] 0%

COc1cccc(C2c3cc4c(cc3OC(Nc3ccccc3)C2C)OCO4)c1OC (stereo unspecified)
inactive: [1] -28.4% | [2] 6.25% | [3] -28.1% | [4] 3.35% | [5] -36.9% | [6] -21.4%

C=C1CCC1
inactive: [1] 1.05% | [2] -11.5% | [3] -14.7% | [4] 10.6% | [5] 6.05% | [6] -3.35%

CCCCCNC(=S)NNC(N)=O
inactive: [1] 4.2% | [2] -0.15% | [3] -12.8% | [4] -0.7% | [5] 5.25% | [6] -0.75%

Cc1ccc(NC(=O)CCCC(=O)C(C#N)c2ccccc2Cl)cc1C (stereo unspecified)
inactive: [1] 0.15% | [2] -0.95% | [3] -5.75% | [4] -22.5% | [5] -10.1% | [6] -5.1%

CCN1CCC(O)(c2ccc(Oc3ccc(F)cc3)cc2)C(C(=O)c2ccc(Oc3ccc(F)cc3)cc2)C1 (stereo unspecified)
inactive: [1] 20.1% | [2] 2.9% | [3] 14.6% | [4] 5.95% | [5] 5.65% | [6] 29.9%

C[C@]12CC=CC(=O)[C@@]1(C)CCC(=O)C2
inactive: [1] 3.45% | [2] 0.95% | [3] -9.05% | [4] -25.4% | [5] -4.7% | [6] 8.1%

CCOC(=O)C(=O)Nc1c(C)cccc1CC
inactive: [1] 0.15% | [2] -4.1% | [3] -5.05% | [4] -16.4% | [5] 6.2% | [6] -1.05%

Cc1cc(C)c(C(=O)Oc2ccc(C)c(CC(Cl)(Cl)Cl)c2)c(C)c1
inactive: [1] 32.8% | [2] 9% | [3] 4.85% | [4] 19.1% | [5] -0.2% | [6] 14.4%

O=C(c1ccc(Cl)cc1)c1nnc(Cl)s1
inactive: [1] -4.7% | [2] 2.2% | [3] -6.7% | [4] -10.8% | [5] 24.8% | [6] 2.3%

c1ccc(-c2cnn3c(-c4ccccc4)cnnc23)cc1
inactive: [1] -1.65% | [2] -8.1% | [3] -2.55% | [4] 2.8% | [5] 2.8% | [6] 4.65%

Nc1[nH]c(=S)[nH]c(=O)c1NS(=O)(=O)c1ccccc1
inactive: [1] 3.65% | [2] -1.6% | [3] 12.6% | [4] -4.85% | [5] -10.2% | [6] 18.4%

CCOC(=O)/C(=C\n1c(=S)[nH]c2cc(C)ccc21)C(=O)c1ccccc1
inactive: [1] -41.2% | [2] -60.5% | [3] -18.8% | [4] 10.8% | [5] -14.2% | [6] -13.5%

CC(C)(C)N1CCC(=O)C1=O
inactive: [1] 23.8% | [2] 22.9% | [3] 1.85% | [4] 7.85% | [5] 5.85% | [6] 17.8%

COc1ccc(C(=O)CCC(=O)O)c(C)c1
inactive: [1] 7.45% | [2] 13.1% | [3] -0.85% | [4] 1.55% | [5] 19.6% | [6] 5.25%

O=C(COc1cccc(Cl)c1)Nc1cccc(S(=O)(=O)O)c1 (tested in a mixture with another compound)
inactive: [1] 5.15% | [2] -7.65% | [3] -12.8% | [4] -16.6% | [5] 2% | [6] 11.2%

COC(=O)C(CC(C)C)NC(=O)CNC(=O)C(Cc1ccc(OCc2ccccc2)cc1)NC(=O)C(COCc1ccccc1)NC(=O)OC(C)(C)C (stereo unspecified) (Boc-S(Bn)Y(Bn)GL-OMe; configuration not given here)
inactive: [1] -26.8% | [2] -22.6% | [3] -23.8% | [4] 11.8% | [5] 2.65% | [6] -10.5%

O=C1OC(=O)C2C3C=CC(CC3)C12 (stereo unspecified)
inactive: [1] -1.35% | [2] 4% | [3] -13.3% | [4] -65% | [5] -31.1% | [6] -0.1%

CC(C)OC1(c2ccccc2)OC(c2ccccc2)=CC1=O (stereo unspecified)
inactive: [1] 5.35% | [2] -17.1% | [3] -12.1% | [4] -7.4% | [5] 14.1% | [6] -0.8%

O=C1c2ccccc2C(=O)N1N1C(=O)c2ccccc2C1=O
inactive: [1] 3.95% | [2] -16.8% | [3] -4.45% | [4] 14% | [5] -4.7% | [6] 17.4%

Nc1nc(Cl)cc(NCC(O)CO)n1 (stereo unspecified)
inactive: [1] 7.55% | [2] 2.35% | [3] -1.45% | [4] 6.65% | [5] -0.25% | [6] -2.55%

CC(C)C(C(=O)O)N1C(=O)c2ccccc2C1=O (stereo unspecified)
inactive: [1] -16.2% | [2] -1.5% | [3] -12.2% | [4] -31.6% | [5] -16.1% | [6] -4.15%

N#C/C(=C\c1ccccc1)C(NO)Nc1ccccc1 (stereo unspecified)
inactive: [1] -31.1% | [2] -10.2% | [3] -1.4% | [4] 0.05% | [5] 6.65% | [6] -14.8%

CC(=O)OC(Cc1ccc2ccccc2n1)(C(F)(F)F)C(F)(F)F
inactive: [1] -17.6% | [2] -16.1% | [3] -8.05% | [4] 6.2% | [5] 5.5% | [6] -24.5%

COCCOC(=O)CCC(C)=O
inactive: [1] 20.8% | [2] 15.1% | [3] 6.45% | [4] 7.8% | [5] -4.95% | [6] 10.7%

COc1cc(C)c(C(=O)c2ccccc2NS(=O)(=O)c2ccc(C)cc2)cc1OC
inactive: [1] 7.6% | [2] -0.7% | [3] -1.5% | [4] 22.6% | [5] -2.95% | [6] 9.1%

Cc1cccc(C)c1-n1c(C)nc2[nH]cc(C)c2c1=N
inactive: [1] 6.35% | [2] -6.25% | [3] 4.55% | [4] 5.1% | [5] 17.1% | [6] 8.95%

Cc1cccc(C)c1NN
inactive: [1] 23.2% | [2] -4.15% | [3] 11.8% | [4] -12.7% | [5] -11.5% | [6] 24.2%

Nc1nc2c(ncn2Cc2ccc(Cl)c(Cl)c2)c(=O)[nH]1
inactive: [1] -5.1% | [2] -7.4% | [3] -1.65% | [4] -10.1% | [5] -0.5% | [6] 2.55%
